# Measured values taken from PubChem BioAssay AID1508601 (ICCB-Longwood Screening Facility, Harvard Medical School, 2020).
# Where “and” joins values, the source holds several entries; their conditions need not be identical. Identical values can stand only once. Out of some 5,700 compounds screened, about 85 (1%) were called active. Rule as the data show it: active = p53-positive nuclei above about 36% (passing the limit was not always enough); inactive = the rest. The sample as a whole holds a higher share of actives than the screen did. Some structures have more than one record in an assay (separate samples or runs), and their calls can disagree.
# Experiments:
# [1] = p53 stabilisation in HPV-positive human cells, imaging, p53-positive nuclei imaging, 24 h, 48 h (AID 1508601); conditions: 24/48 h
# [2] = molecular target: Cellular tumor antigen p53 (Homo sapiens) (UniProt P04637); assay: as above; conditions: 24/48 h, stronger effect = higher value
# [3] = measured here: cell number at 24 h, Library stock concentration: 10 mM
# [4] = measured here: cell number at 48 h, Library stock concentration: 10 mM
# [5] = Library stock concentration: 10 mM
# [6] = measured here: p53 positive nuclei at 24 h, Library stock concentration: 10 mM
# [7] = measured here: cell number at 24 h, Library stock concentration: 3.33 mM
# [8] = measured here: cell number at 48 h, Library stock concentration: 3.33 mM
# [9] = Library stock concentration: 3.33 mM
# [10] = measured here: p53 positive nuclei at 24 h, Library stock concentration: 3.33 mM
# [11] = measured here: cell number at 24 h, concentration not given here
# [12] = measured here: cell number at 48 h, concentration not given here
# [13] = measured here: p53 positive nuclei at 24 h, concentration not given here
# Cellular tumor antigen p53 (Homo sapiens), sequence (P04637 whole entry, looked up): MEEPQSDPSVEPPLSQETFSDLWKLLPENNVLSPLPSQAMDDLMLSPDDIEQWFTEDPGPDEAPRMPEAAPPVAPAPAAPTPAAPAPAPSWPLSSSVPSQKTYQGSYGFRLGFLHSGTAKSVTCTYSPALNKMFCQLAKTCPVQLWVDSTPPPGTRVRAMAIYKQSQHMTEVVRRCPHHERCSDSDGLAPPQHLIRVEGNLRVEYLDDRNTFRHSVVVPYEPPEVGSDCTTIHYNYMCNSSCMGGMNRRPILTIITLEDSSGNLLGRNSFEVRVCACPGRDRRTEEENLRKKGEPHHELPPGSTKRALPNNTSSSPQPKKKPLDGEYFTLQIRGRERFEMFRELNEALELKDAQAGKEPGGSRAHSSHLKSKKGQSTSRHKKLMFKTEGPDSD
smiles,measurement,setting,value
CCN1CCN(Cc2ccc(NC(=O)c3ccc(C)c(Oc4ccnc5[nH]ccc45)c3)cc2C(F)(F)F)CC1,"nuclei count, normalised","[1]; measured here: cell number at 24 h, Library stock concentration: 80 uM",106%
same,"nuclei count, normalised","[1]; measured here: cell number at 24 h, Library stock concentration: 400 uM",105%
same,"nuclei count, normalised","[1]; measured here: cell number at 24 h, Library stock concentration: 2 mM",97.9%
same,"nuclei count, normalised",[1]; [3],101%
same,"nuclei count, normalised","[1]; measured here: cell number at 48 h, Library stock concentration: 80 uM",116%
same,"nuclei count, normalised","[1]; measured here: cell number at 48 h, Library stock concentration: 400 uM",108%
same,"nuclei count, normalised","[1]; measured here: cell number at 48 h, Library stock concentration: 2 mM",111%
same,"nuclei count, normalised",[1]; [4],112%
same,"p53-positive nuclei, normalised",[2]; Library stock concentration: 80 uM,-0.0678% (inactive)
same,"p53-positive nuclei, normalised",[2]; Library stock concentration: 400 uM,0.0485% (inactive)
same,"p53-positive nuclei, normalised",[2]; Library stock concentration: 2 mM,-0.223% (inactive)
same,"p53-positive nuclei, normalised",[2]; [5],-0.127% (inactive)
same,"p53-positive nuclei, normalised","[2]; measured here: p53 positive nuclei at 24 h, Library stock concentration: 80 uM",-0.156%
same,"p53-positive nuclei, normalised","[2]; measured here: p53 positive nuclei at 24 h, Library stock concentration: 400 uM",-0.0165%
same,"p53-positive nuclei, normalised","[2]; measured here: p53 positive nuclei at 24 h, Library stock concentration: 2 mM",-0.102%
same,"p53-positive nuclei, normalised",[2]; [6],-0.00926%
COc1cccc2c1C(=O)c1c(O)c3c(c(O)c1C2=O)C[C@@](O)(C(=O)CO)CC3O[C@H]1CC(N)C(O)C(C)O1 (stereo partly specified),"nuclei count, normalised",[1]; [7],45.5% and 23.6%
same,"nuclei count, normalised",[1]; [8],36.1% and 17%
same,"p53-positive nuclei, normalised",[2]; [9],21.6% (inactive) and 89.4% (active)
same,"p53-positive nuclei, normalised",[2]; [10],2.1% and 92.1%
COc1cccc2c1C(=O)c1c(O)c3c(c(O)c1C2=O)C[C@@](O)(C(=O)CO)C[C@@H]3OC1CC(N)C(OC2CCCCO2)C(C)O1 (stereo partly specified),"nuclei count, normalised",[1]; [7],43.4%
same,"nuclei count, normalised",[1]; [8],38.3%
same,"p53-positive nuclei, normalised",[2]; [9],16.4% (inactive)
same,"p53-positive nuclei, normalised",[2]; [10],10.3%
C=C1C[C@H](O)[C@H](C/C=C\CCCC(=O)O)[C@H]1/C=C/C(=O)CCCCC,"nuclei count, normalised",[1]; [11],111%
same,"nuclei count, normalised",[1]; [12],105%
same,"p53-positive nuclei, normalised",[2]; concentration not given here,0.125% (inactive)
same,"p53-positive nuclei, normalised",[2]; [13],-0.0213%
Nc1ccn(C2OC(CO)C(O)C2F)c(=O)n1 (stereo unspecified),"nuclei count, normalised","[1]; measured here: cell number at 24 h, Library stock concentration: 500 nM",115%
same,"nuclei count, normalised","[1]; measured here: cell number at 24 h, Library stock concentration: 1.5 uM",111%
same,"nuclei count, normalised","[1]; measured here: cell number at 24 h, Library stock concentration: 4.6 uM",77%
same,"nuclei count, normalised","[1]; measured here: cell number at 24 h, Library stock concentration: 13.7 uM",64.6%
same,"nuclei count, normalised","[1]; measured here: cell number at 24 h, Library stock concentration: 41 uM",64.5%
same,"nuclei count, normalised","[1]; measured here: cell number at 24 h, Library stock concentration: 123 uM",60.1%
same,"nuclei count, normalised","[1]; measured here: cell number at 24 h, Library stock concentration: 370 uM",55.2%
same,"nuclei count, normalised","[1]; measured here: cell number at 24 h, Library stock concentration: 1.111 mM",59.3%
same,"nuclei count, normalised","[1]; measured here: cell number at 24 h, Library stock concentration: 3.333 mM",55.3%
same,"nuclei count, normalised",[1]; [3],51.2%
same,"nuclei count, normalised","[1]; measured here: cell number at 48 h, Library stock concentration: 500 nM",115%
same,"nuclei count, normalised","[1]; measured here: cell number at 48 h, Library stock concentration: 1.5 uM",107%
same,"nuclei count, normalised","[1]; measured here: cell number at 48 h, Library stock concentration: 4.6 uM",62%
same,"nuclei count, normalised","[1]; measured here: cell number at 48 h, Library stock concentration: 13.7 uM",51.1%
same,"nuclei count, normalised","[1]; measured here: cell number at 48 h, Library stock concentration: 41 uM",50.8%
same,"nuclei count, normalised","[1]; measured here: cell number at 48 h, Library stock concentration: 123 uM",48.7%
same,"nuclei count, normalised","[1]; measured here: cell number at 48 h, Library stock concentration: 370 uM",44.4%
same,"nuclei count, normalised","[1]; measured here: cell number at 48 h, Library stock concentration: 1.111 mM",46.2%
same,"nuclei count, normalised","[1]; measured here: cell number at 48 h, Library stock concentration: 3.333 mM",45.1%
same,"nuclei count, normalised",[1]; [4],41.5%
same,"p53-positive nuclei, normalised",[2]; Library stock concentration: 500 nM,-0.105% (inactive)
same,"p53-positive nuclei, normalised",[2]; Library stock concentration: 1.5 uM,-0.0067% (inactive)
same,"p53-positive nuclei, normalised",[2]; Library stock concentration: 4.6 uM,0.019% (inactive)
same,"p53-positive nuclei, normalised",[2]; Library stock concentration: 13.7 uM,0.162% (inactive)
same,"p53-positive nuclei, normalised",[2]; Library stock concentration: 41 uM,0.839% (inactive)
same,"p53-positive nuclei, normalised",[2]; Library stock concentration: 123 uM,0.265% (inactive)
same,"p53-positive nuclei, normalised",[2]; Library stock concentration: 370 uM,0.43% (inactive)
same,"p53-positive nuclei, normalised",[2]; Library stock concentration: 1.111 mM,0.292% (inactive)
same,"p53-positive nuclei, normalised",[2]; Library stock concentration: 3.333 mM,0.443% (inactive)
same,"p53-positive nuclei, normalised",[2]; [5],0.266% (inactive)
same,"p53-positive nuclei, normalised","[2]; measured here: p53 positive nuclei at 24 h, Library stock concentration: 500 nM",-0.0685%
same,"p53-positive nuclei, normalised","[2]; measured here: p53 positive nuclei at 24 h, Library stock concentration: 1.5 uM",0.0513%
same,"p53-positive nuclei, normalised","[2]; measured here: p53 positive nuclei at 24 h, Library stock concentration: 4.6 uM",0.0647%
same,"p53-positive nuclei, normalised","[2]; measured here: p53 positive nuclei at 24 h, Library stock concentration: 13.7 uM",-0.0822%
same,"p53-positive nuclei, normalised","[2]; measured here: p53 positive nuclei at 24 h, Library stock concentration: 41 uM",0.108%
same,"p53-positive nuclei, normalised","[2]; measured here: p53 positive nuclei at 24 h, Library stock concentration: 123 uM",0.0172%
same,"p53-positive nuclei, normalised","[2]; measured here: p53 positive nuclei at 24 h, Library stock concentration: 370 uM",-0.0726%
same,"p53-positive nuclei, normalised","[2]; measured here: p53 positive nuclei at 24 h, Library stock concentration: 1.111 mM",-0.0774%
same,"p53-positive nuclei, normalised","[2]; measured here: p53 positive nuclei at 24 h, Library stock concentration: 3.333 mM",0.296%
same,"p53-positive nuclei, normalised",[2]; [6],-0.0521%
CC(C)(C)Nc1nc2cc(Cl)c(Cl)cc2nc1S(C)(=O)=O,"nuclei count, normalised","[1]; measured here: cell number at 24 h, Library stock concentration: 46 uM",108%
same,"nuclei count, normalised","[1]; measured here: cell number at 24 h, Library stock concentration: 278 uM",105%
same,"nuclei count, normalised","[1]; measured here: cell number at 24 h, Library stock concentration: 1.67 mM",93.6%
same,"nuclei count, normalised",[1]; [3],44.4%
same,"nuclei count, normalised","[1]; measured here: cell number at 48 h, Library stock concentration: 46 uM",118%
same,"nuclei count, normalised","[1]; measured here: cell number at 48 h, Library stock concentration: 278 uM",109%
same,"nuclei count, normalised","[1]; measured here: cell number at 48 h, Library stock concentration: 1.67 mM",106%
same,"nuclei count, normalised",[1]; [4],50%
same,"p53-positive nuclei, normalised",[2]; Library stock concentration: 46 uM,-0.222% (inactive)
same,"p53-positive nuclei, normalised",[2]; Library stock concentration: 278 uM,-0.1% (inactive)
same,"p53-positive nuclei, normalised",[2]; Library stock concentration: 1.67 mM,-0.239% (inactive)
same,"p53-positive nuclei, normalised",[2]; [5],1.33% (inactive)
same,"p53-positive nuclei, normalised","[2]; measured here: p53 positive nuclei at 24 h, Library stock concentration: 46 uM",-0.151%
same,"p53-positive nuclei, normalised","[2]; measured here: p53 positive nuclei at 24 h, Library stock concentration: 278 uM",-0.151%
same,"p53-positive nuclei, normalised","[2]; measured here: p53 positive nuclei at 24 h, Library stock concentration: 1.67 mM",0.616%
same,"p53-positive nuclei, normalised",[2]; [6],1.86%
CC(C)CC1(CO)CCCN(C(=O)c2cccc(C#CC(C)(C)O)c2)C1 (stereo unspecified),"nuclei count, normalised",[1]; [11],99%
same,"nuclei count, normalised",[1]; [12],100%
same,"p53-positive nuclei, normalised",[2]; concentration not given here,0.108% (inactive)
same,"p53-positive nuclei, normalised",[2]; [13],0.27%
O=C(O)C1=CC(O)C(O)C(O)C1 (stereo unspecified),"nuclei count, normalised",[1]; [7],109%
same,"nuclei count, normalised",[1]; [8],109%
same,"p53-positive nuclei, normalised",[2]; [9],-0.187% (inactive)
same,"p53-positive nuclei, normalised",[2]; [10],-0.275%
O=C(O)c1cc(-c2ccccc2)nc2ccccc12,"nuclei count, normalised",[1]; [7],111%
same,"nuclei count, normalised",[1]; [8],106%
same,"p53-positive nuclei, normalised",[2]; [9],-0.105% (inactive)
same,"p53-positive nuclei, normalised",[2]; [10],-0.282%
